Results filed as inconclusive are left out. The call rests on the fitted dose curve; in most records, active means well fitted curve in either direction with a large enough effect (not every such curve was filed as active); inconclusive means small, poorly fitted or top-dose-only effect, or another doubt; inactive means flat fitted curve, though single readings scatter.
Test: AP1 Signaling Pathway (AID 357)
Settings: ME-180 (cervical carcinoma) AP-1-bla reporter, EGF-induced, beta-lactamase ratio, 5 h; at 17.2 µM (top of the series) unless noted
How it was run: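 Titration-series screen for positive or negative modulators of EC50 EGF-induced signaling in ME-180 cells carrying an AP-1-driven beta-lactamase reporter. After 5 hours at 37 degrees Celsius, CCF4 460nm/530nm emission ratio gave %Activity; AC50 values derived.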
On the % scale 0 is the no-effect control and ±100 the full control effect.

Activity change, negative = inhibition, inactive:
CCOC(=O)c1c(N)sc(=S)c2c1CCC2 -21.1%
CC1=C(C(=O)Nc2ccccc2)C(c2ccncc2)C(C#N)=C(SCC(=O)NC(C)C)N1 (stereo not given) -5.76%
Cc1ccc(C2/C(=C(/O)c3ccc(OC(C)C)cc3)C(=O)C(=O)N2CCN2CCOCC2)cc1 (stereo not given) 0.482%
COc1ccccc1-n1c(N)c(C(=O)NCC2CCCO2)c2nc3ccccc3nc21 (stereo not given) 19.4%
O=C(NC1(C(F)(F)F)C(=O)Nc2c1c(=O)[nH]c(=O)n2-c1ccccc1)c1cccnc1 (stereo not given) -3.2%
c1ccc(-c2nc(NCC3CCCO3)c3ccccc3n2)nc1 (stereo not given) -1.55%
CC(C)Cc1[nH]c(=O)c(C#N)c2c1COC(C)(C)C2 9.17%
COC(=O)C1=C(C)N=C2SC(C)C(=O)N2C1c1cccc(F)c1 (stereo not given) -23.7%
CN(C)CCCN1C(=O)C(O)=C(C(=O)c2cc3ccccc3o2)C1c1ccccc1 (stereo not given) 8.55%
NC(=O)CSc1c[nH]c2ccccc12 2.78%
CC(=O)c1cc2c(=O)c3ccccc3oc2nc1C -1.73%
COc1cccc(C(=O)NCC(=O)n2nc(C)cc2C)c1 23.4%
Cc1nnc(N2CCOCC2)c2ccccc12 5.51%
NC(=O)C(c1ccccc1)C1CCCC1 (stereo not given) -5.55%
O=C(NCCO)c1cccc2c1C(=O)c1ccccc1-2 9.17%
COc1ccc(Oc2nc3c(c(=O)n(C)c(=O)n3C)n2Cc2cccc(OC)c2)cc1 -6%
COc1ccc2[nH]c(C)c(C(=O)CN3CCOCC3)c2c1 12.7%
COC(=O)c1nn2c(C(F)(F)F)cc(-c3ccc(Br)o3)nc2c1Br 0.345%
Oc1ccc(C=Nc2ccc3ncccc3c2)c(O)c1 26.2%
Cc1cccc(N2C(=O)CC(N3CCN(Cc4ccc(Cl)cc4)CC3)C2=O)c1 (stereo not given) 1.23%
CC12CCC(C(=O)N(CCC#N)CCC#N)(CC1=O)C2(C)C (stereo not given) 10.6%
CCC(=O)O[C@@H]1CC(=O)O[C@H](C)CC=CC=C[C@@H](O)[C@H](C)C[C@H](CC=O)[C@H](O[C@H]2O[C@H](C)[C@@H](O[C@H]3C[C@@](C)(O)[C@@H](OC(=O)CC)[C@H](C)O3)[C@H](N(C)C)[C@H]2O)[C@H]1OC 1.11%
CCOC(=O)c1cc(C)n(-c2ccc(OC)c(OC)c2)c1C -17.8%
NS(=O)(=O)c1ccc(-c2ccc(C=NC3CCS(=O)(=O)C3)o2)cc1 (stereo not given) 19.2%
CCN(CC)CCN1C(=O)C(=O)/C(=C(/O)c2c(C)[nH]c(C(=O)OC)c2C)C1c1ccc(OC)cc1 (stereo not given) 9.19%
COc1ccc(OC)c(C2/C(=C(/O)c3ccc(C)cc3)C(=O)C(=O)N2Cc2ccco2)c1 (stereo not given) -0.882%
CCOc1ccc(C2=Nn3c(nnc3-c3cccnc3)SC2)cc1 3.18%
CCn1c(SCC(=O)O)nc2sc3c(c2c1=O)CCC3 5.13%
c1coc(-c2nnc3sc(-c4cccs4)nn23)c1 -11.6%
Cc1ccc(-c2nn(C)c(=O)c3ccccc23)cc1CNC(=O)CSc1nc2ccccc2o1 -10.6%
CCC(C(=O)Nc1ncn[nH]1)(C(F)(F)F)C(F)(F)F 3.02%
COCCCNc1nc2c(c(=O)n(C)c(=O)n2C)n1Cc1cccc(OC)c1 -8.39%
Nc1nnc(CSc2ccc(Cl)cc2)s1 18.1%
COc1ccc(C2N3CC4(C)CN2CC(C)(C3)C4O)cc1OC (stereo not given) 9.87%
CC1(C)Cc2nc(N)c(C(=O)NCCO)cc2CO1 8.22%
Cn1c(=O)c2c3c(sc2n2c(SCC(N)=O)nnc12)CC(C(C)(C)C)CC3 (stereo not given) -9.72%
Cc1[nH]nc2c1C(CCc1ccccc1)C(C#N)=C(N)O2 (stereo not given) -6.35%
O=C(Oc1cccnc1)c1ccco1 7.51%
Cc1c(O)c(CN2CCCC(C)C2)cc2c3c(c(=O)oc12)CCC3 (stereo not given) 13.2%
CCCOc1cccc(-c2nnc(N)s2)c1 -15.9%

Test: NFAT Signaling Pathway (AID 444);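 further: carbachol stimulus at about its EC50 of 1 µM final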
Settings: Jurkat NFAT-bla M1, carbachol, beta-lactamase ratio, 5 h; at 17.2 µM (top of the series) unless noted
How it was run: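 Jurkat cells carrying an NFAT-driven β-lactamase reporter and co-transfected muscarinic M1 receptor were treated with compound plus carbachol (1 uM final, an EC50 level) for 5 h at 37 °C. CCF4 loading followed for 1 h at RT; 460/530 nm ratio gave %activity.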

Activity change, negative = inhibition, inactive:
CCOC(=O)c1c(N)sc(=S)c2c1CCC2 -6.19%
CC1=C(C(=O)Nc2ccccc2)C(c2ccncc2)C(C#N)=C(SCC(=O)NC(C)C)N1 (stereo not given) 1.05%
Cc1ccc(C2/C(=C(/O)c3ccc(OC(C)C)cc3)C(=O)C(=O)N2CCN2CCOCC2)cc1 (stereo not given) 10.1%
COc1ccccc1-n1c(N)c(C(=O)NCC2CCCO2)c2nc3ccccc3nc21 (stereo not given) 21.4%
O=C(NC1(C(F)(F)F)C(=O)Nc2c1c(=O)[nH]c(=O)n2-c1ccccc1)c1cccnc1 (stereo not given) 8.45%
c1ccc(-c2nc(NCC3CCCO3)c3ccccc3n2)nc1 (stereo not given) -27.7%
CC(C)Cc1[nH]c(=O)c(C#N)c2c1COC(C)(C)C2 17.3%
COC(=O)C1=C(C)N=C2SC(C)C(=O)N2C1c1cccc(F)c1 (stereo not given) -3.19%
CN(C)CCCN1C(=O)C(O)=C(C(=O)c2cc3ccccc3o2)C1c1ccccc1 (stereo not given) -4.4%
NC(=O)CSc1c[nH]c2ccccc12 0.963%
CC(=O)c1cc2c(=O)c3ccccc3oc2nc1C -16.9%
COc1cccc(C(=O)NCC(=O)n2nc(C)cc2C)c1 -4.99%
Cc1nnc(N2CCOCC2)c2ccccc12 6.76%
NC(=O)C(c1ccccc1)C1CCCC1 (stereo not given) 1.68%
O=C(NCCO)c1cccc2c1C(=O)c1ccccc1-2 2.44%
COc1ccc(Oc2nc3c(c(=O)n(C)c(=O)n3C)n2Cc2cccc(OC)c2)cc1 -3.53%
COc1ccc2[nH]c(C)c(C(=O)CN3CCOCC3)c2c1 -9.22%
COC(=O)c1nn2c(C(F)(F)F)cc(-c3ccc(Br)o3)nc2c1Br -16.6%
Oc1ccc(C=Nc2ccc3ncccc3c2)c(O)c1 -26.8%
Cc1cccc(N2C(=O)CC(N3CCN(Cc4ccc(Cl)cc4)CC3)C2=O)c1 (stereo not given) 6.12%
CC12CCC(C(=O)N(CCC#N)CCC#N)(CC1=O)C2(C)C (stereo not given) 18.9%
CCC(=O)O[C@@H]1CC(=O)O[C@H](C)CC=CC=C[C@@H](O)[C@H](C)C[C@H](CC=O)[C@H](O[C@H]2O[C@H](C)[C@@H](O[C@H]3C[C@@](C)(O)[C@@H](OC(=O)CC)[C@H](C)O3)[C@H](N(C)C)[C@H]2O)[C@H]1OC 8.88%
CCOC(=O)c1cc(C)n(-c2ccc(OC)c(OC)c2)c1C -1.46%
NS(=O)(=O)c1ccc(-c2ccc(C=NC3CCS(=O)(=O)C3)o2)cc1 (stereo not given) -3.68%
CCN(CC)CCN1C(=O)C(=O)/C(=C(/O)c2c(C)[nH]c(C(=O)OC)c2C)C1c1ccc(OC)cc1 (stereo not given) 8.2%
COc1ccc(OC)c(C2/C(=C(/O)c3ccc(C)cc3)C(=O)C(=O)N2Cc2ccco2)c1 (stereo not given) -17.7%
CCOc1ccc(C2=Nn3c(nnc3-c3cccnc3)SC2)cc1 -2.85%
CCn1c(SCC(=O)O)nc2sc3c(c2c1=O)CCC3 -8.87%
c1coc(-c2nnc3sc(-c4cccs4)nn23)c1 -8.1%
Cc1ccc(-c2nn(C)c(=O)c3ccccc23)cc1CNC(=O)CSc1nc2ccccc2o1 -12.2%
CCC(C(=O)Nc1ncn[nH]1)(C(F)(F)F)C(F)(F)F -11.9%
COCCCNc1nc2c(c(=O)n(C)c(=O)n2C)n1Cc1cccc(OC)c1 -4.82%
Nc1nnc(CSc2ccc(Cl)cc2)s1 -0.614%
COc1ccc(C2N3CC4(C)CN2CC(C)(C3)C4O)cc1OC (stereo not given) -5.44%
CC1(C)Cc2nc(N)c(C(=O)NCCO)cc2CO1 3.25%
Cn1c(=O)c2c3c(sc2n2c(SCC(N)=O)nnc12)CC(C(C)(C)C)CC3 (stereo not given) 19.6%
Cc1[nH]nc2c1C(CCc1ccccc1)C(C#N)=C(N)O2 (stereo not given) 10.3%
O=C(Oc1cccnc1)c1ccco1 5.81%
Cc1c(O)c(CN2CCCC(C)C2)cc2c3c(c(=O)oc12)CCC3 (stereo not given) -10.5%
CCCOc1cccc(-c2nnc(N)s2)c1 -11.9%
